Assay outcomes from PubChem BioAssay.
In the library only some 12% were active in any assay of this set; here they are far more common.
G9a inh – G9a (human) methyltransferase inhibition; Q96KQ7; G9a H3K9 monomethylation, AlphaScreen, 2 h; Potency, µM (top dose mostly 102 µM), without a hit: at the top dose activity, negative = inhibition, hits mostly inhibitors; hit rate 8.8% among 350,000; AID 504332; further: on the % scale 0 is the no-effect control and ±100 the full control effect; nearly all actives have a fitted effect of over 75% in size
Target sequence (Q96KQ7 913-1193 limits assumed): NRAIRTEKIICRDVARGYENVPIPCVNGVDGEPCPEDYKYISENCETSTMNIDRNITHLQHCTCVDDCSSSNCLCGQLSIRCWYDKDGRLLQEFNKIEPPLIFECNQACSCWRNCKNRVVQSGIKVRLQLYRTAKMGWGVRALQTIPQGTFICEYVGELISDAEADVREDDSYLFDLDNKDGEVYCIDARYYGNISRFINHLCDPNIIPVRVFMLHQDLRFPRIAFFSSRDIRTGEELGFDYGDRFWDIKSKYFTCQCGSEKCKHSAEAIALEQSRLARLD
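Using a bead-based AlphaScreen, monomethylated H3K9 product from 2 h room-temperature reactions (G9a 20 nM, peptide 500 nM, SAM 20 uM) was detected with 0.5 ug/mL rabbit anti-H3K9me1 antibody.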
JMJD2A Tudor inh – JMJD2A Tudor domain (human) inhibition; O75164; AID 504339; AlphaScreen JMJD2A-Tudor / H3K4me3 peptide binding; Potency, µM (doses to about 114 µM), inactives show top-dose activity change, negative = inhibition, usual class: inhibitors; hit rate 4.4% among 390,000; further: on the % scale 0 is the no-effect control and ±100 the full control effect; nearly all actives have a fitted effect of over 50% in size
Sfp PPTase inh – inhibitors of Bacillus subtilis Sfp phosphopantetheinyl transferase | hit rate 3.5% among 310,000 | Potency, µM, for inactives: largest response in the series, negative = inhibition, actives largely listed as inhibitors | Biochemical Sfp PPTase activity, qHTS;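 further: the enzyme is Sfp with the accession as filed and its product quenches rhodamine fluorescence; 0% = enzyme reaction without inhibitor and -100% = no enzyme wells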
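Step 1, compound plus 15 nM Sfp-PPTase, 15 min, room temperature. Step 2, add rhodamine-CoA (5 uM) and BHQ-2-YbbR (12.5 uM). Step 3, read 525/598 nm fluorescence at 0 and 30 min.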
PLK1 PBD block – inhibitors of human PLK1 polo-box domain binding | P53350 | Plk1 PBD binding of FITC phosphopeptide, fluorescence polarization | Potency, µM, for the others: max response, negative = inhibition, usual class: inhibitors | hit rate 2.8% among 360,000 | AID 720504; further: series mostly up to about 57 µM; on the % scale 0 is the no-effect control and ±100 the full control effect; nearly all actives have a fitted effect of over 65% in size
BAZ2B inh – BAZ2B (human) inhibition; Potency, µM (series often up to 114 µM), for inactives: at the top dose activity change, negative = inhibition, hits mostly inhibitors; Q9UIF8; AlphaScreen BAZ2B-H3K14Ac peptide displacement; hit rate 4.4% among 360,000; AID 504333; further: on the % scale 0 is the no-effect control and ±100 the full control effect; nearly all actives have a fitted effect of over 60% in size
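AlphaScreen displacement: compounds (up to 110uM) incubated 30 min at room temperature with a preformed 50 nM BAZ2B/50 nM biotinylated H3K14Ac peptide complex in PBS pH 7.4 with Tween-20. Donor and acceptor beads at 10 ug/mL final added, 20 min light-protected before reading.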
HP1b chromo inh – blocks HP1-beta chromodomain binding to methylated histone tails; P83916; AlphaScreen HP1-beta / biotin-H3K9me3 peptide binding; Potency, µM (top dose mostly 114 µM), for inactives: top-dose activity change, negative = inhibition, most hits filed as inhibitors; hit rate 0.56% among 390,000; AID 540317; further: nearly all actives have a fitted effect of over 70% in size
Target sequence (P83916 whole entry, looked up): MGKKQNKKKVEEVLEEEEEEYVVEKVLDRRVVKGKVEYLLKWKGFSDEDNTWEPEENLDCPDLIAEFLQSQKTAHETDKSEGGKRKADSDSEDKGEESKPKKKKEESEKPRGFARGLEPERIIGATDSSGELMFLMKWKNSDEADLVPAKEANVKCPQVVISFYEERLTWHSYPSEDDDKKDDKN
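HP1-beta protein (50 nM final) preincubated 30 min at room temperature with biotinylated H3(1-18)K9me3 peptide (50 nM) in PBS pH 7.4, 0.01% Tween-20, then compound added for 30 min. AlphaScreen streptavidin donor/nickel chelate acceptor beads (10 ug/mL final), 30 min dark, luminescence read.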
Active calls of the source: *; ! = not active in a repeat; [ ] = remark or other dose. The call rests on the fitted dose curve; in most records, active means well fitted curve in the direction sought with a large enough effect; inconclusive means small, poorly fitted or top-dose-only effect, or another doubt; inactive means no such curve, though single readings can be large; an effect the other way counts as inactive or inconclusive. Potency means the concentration at half of the fitted maximal effect.

How did O=C(NC(=S)N1CCOCC1)C12CCC3CC(CC(C3)C1)C2 do in these assays?
G9a inh: 10%[59 µM]; JMJD2A Tudor inh: -23%; Sfp PPTase inh: -29%; PLK1 PBD block: 30µM*; BAZ2B inh: 12%; HP1b chromo inh: -11%

Results for COc1ccc2cc(-c3csc(-c4cccnc4)n3)ccc2c1 ?
G9a inh: -18%[59 µM]; JMJD2A Tudor inh: -22%; Sfp PPTase inh: 5%; PLK1 PBD block: 1%; BAZ2B inh: inconclusive; HP1b chromo inh: 18%

What do the screens show for `CS(=O)(=O)c1ccc(C(=O)N2CCc3ccccc3C2)cc1`?
G9a inh: 7%; JMJD2A Tudor inh: -19%; Sfp PPTase inh: 21%; PLK1 PBD block: -26%; HP1b chromo inh: 8%

What do the screens show for `O=C(COC(=O)c1ccc(OC(F)(F)F)cc1)Nc1ncccn1`?
JMJD2A Tudor inh: 56µM*; PLK1 PBD block: -14%; HP1b chromo inh: -13%

Results for CC1(C(=O)NS(=O)(=O)c2ccccc2Cl)CCN1C(=O)C1(c2ccc(Cl)cc2)CCC1 (configuration not stated) ?
PLK1 PBD block: 0%

Results for CC(C)c1ccc(C2Sc3ccccc3NC3=C2C(=O)c2ccccc23)cc1 (configuration not stated) ?
G9a inh: inconclusive; JMJD2A Tudor inh: 11µM*; BAZ2B inh: 8.9µM*; HP1b chromo inh: inconclusive

Results for CN(C)CCCNc1oc(/C=C/c2cccs2)nc1S(=O)(=O)c1ccccc1 ?
JMJD2A Tudor inh: -22%; Sfp PPTase inh: -12%; PLK1 PBD block: -18%; BAZ2B inh: inconclusive; HP1b chromo inh: 13%

Results for CCCN1CCC(NC(=S)Nc2ccc(OC)c(OC)c2)CC1 ?
G9a inh: 50µM*; JMJD2A Tudor inh: -8%; Sfp PPTase inh: -5%; PLK1 PBD block: -8%; BAZ2B inh: -11%; HP1b chromo inh: 56%

What do the screens show for `CSc1cnc2c(=O)n(C)c(=O)[nH]c2n1`?
G9a inh: 5%[59 µM]; JMJD2A Tudor inh: -1%; Sfp PPTase inh: 10%; PLK1 PBD block: -5%; BAZ2B inh: 7%; HP1b chromo inh: 20%

How did CCOc1ccc(C2CC(=O)Nc3c2c(=O)nc(SCc2ccccc2C)n3C)cc1OC (configuration not stated) do in these assays?
G9a inh: 5%[59 µM]; JMJD2A Tudor inh: -19%; BAZ2B inh: -11%; HP1b chromo inh: 24%

How did O=C(NC1CCCCC1)C(=S)N1CCOCC1 do in these assays?
G9a inh: inconclusive; JMJD2A Tudor inh: -3%; Sfp PPTase inh: 50µM*; PLK1 PBD block: 24µM*; BAZ2B inh: -7%; HP1b chromo inh: -2%

Results for S=c1[nH]nc(CCc2ccc(Cl)cc2)o1 ?
G9a inh: 7.1µM*; JMJD2A Tudor inh: -14%; Sfp PPTase inh: -6%; PLK1 PBD block: -14%; BAZ2B inh: -5%; HP1b chromo inh: 67%

How did CN(C)c1ccc(CNCCC(Cc2ccccc2)c2ccco2)cc1 (configuration not stated) do in these assays?
G9a inh: 22µM*; JMJD2A Tudor inh: 20µM*; Sfp PPTase inh: 45µM*; PLK1 PBD block: 0%; BAZ2B inh: 22µM*; HP1b chromo inh: inconclusive

Results for O=C(N/N=C/c1ccc(O)cc1)c1cc[n+](Cc2ccccc2)cc1 ?
G9a inh: inconclusive; JMJD2A Tudor inh: -18%; Sfp PPTase inh: 0%; PLK1 PBD block: -1%; BAZ2B inh: -6%; HP1b chromo inh: 22%

How did CCN(CC)CCCNC(=O)c1nn(-c2ccc(C)cc2)c(=O)c2c1c1ccccc1n2C do in these assays?
G9a inh: -28%[59 µM]; JMJD2A Tudor inh: -27%; HP1b chromo inh: 0%

What do the screens show for `CC1O[C@@H](O[C@@H]2C(O)C[C@H](O[C@@H]3C(O)C[C@@H](OC4CC[C@@]5(C)C6CC(O)[C@@]7(C)C(C8=CC(=O)OC8)CC[C@@]7(O)C6CC[C@@H]5C4)OC3C)OC2C)CC(O)[C@H]1O` (some centres not stated)?
G9a inh: -40%[2.33 µM]; Sfp PPTase inh: 6%

How did CCCCc1ccc(N2C(=O)[C@@H]3C(CC(N)=O)NC4(C(=O)Nc5ccc(F)cc54)[C@@H]3C2=O)cc1 (some centres not stated) do in these assays?
G9a inh: 40µM*; JMJD2A Tudor inh: -25%; Sfp PPTase inh: -18%; PLK1 PBD block: -13%; BAZ2B inh: 1%; HP1b chromo inh: 15%

How did c1ccc(OCCCCN2CCOCC2)cc1 do in these assays?
G9a inh: -5%; JMJD2A Tudor inh: -2%; Sfp PPTase inh: -8%; PLK1 PBD block: 2%; BAZ2B inh: 7%; HP1b chromo inh: 0%

Results for COc1cc(C2Nc3cccc4cccc(c34)N2)ccc1OC(C)=O ?
G9a inh: 14µM*; JMJD2A Tudor inh: 56µM*; Sfp PPTase inh: -30%; PLK1 PBD block: 27µM*; BAZ2B inh: inconclusive; HP1b chromo inh: -37%

Results for Cc1cc(C)n2nc(SCC(=O)N/N=C/c3ccccn3)nc2n1 ?
G9a inh: 8.9µM*; JMJD2A Tudor inh: 8.9µM*; Sfp PPTase inh: 56µM*; PLK1 PBD block: 0%; BAZ2B inh: -1%; HP1b chromo inh: 33%

How did COc1cc(CN(CCN(C)C)Cc2ccccc2)ccc1OCc1ccccc1 do in these assays?
G9a inh: 32µM*; JMJD2A Tudor inh: 1µM*; Sfp PPTase inh: -18%; PLK1 PBD block: 8%; BAZ2B inh: 40µM*; HP1b chromo inh: inconclusive

Results for O=C(COc1ccccc1)NC1CC(=O)N(c2ccc3c(c2)OCCO3)C1 (configuration not stated) ?
G9a inh: 23%[59 µM]; JMJD2A Tudor inh: -17%; BAZ2B inh: -1%; HP1b chromo inh: 20%

Results for Cc1c(C)n(C)c2ccc(C(=O)N3CCN(c4ccccn4)CC3)cc12 ?
G9a inh: inconclusive; JMJD2A Tudor inh: inconclusive; Sfp PPTase inh: -7%; PLK1 PBD block: -5%; BAZ2B inh: inconclusive; HP1b chromo inh: -17%
